Measured values as given in PMC7862700, “An all-to-all approach to the identification of sequence-specific readers for epigenetic DNA modifications on cytosine”.

Key:
Test in all cases: DAPPL (digital affinity profiling via proximity ligation, sequencing); 10 mM Tris-HCl pH 7.5, 50 mM NaCl, 1 mM DTT, 4% glycerol, room temperature, 30 min; GST-TFs on glutathione beads, 16-mer random dsDNA library, 0.1% formaldehyde crosslink after washing; high values mean tight binding
FEV = target: T1, FEV (Homo sapiens, UniProt Q99581 1-238); conditions: protein: recombinant; tags: N-terminal GST; dsDNA, one strand shown
T1 sequence: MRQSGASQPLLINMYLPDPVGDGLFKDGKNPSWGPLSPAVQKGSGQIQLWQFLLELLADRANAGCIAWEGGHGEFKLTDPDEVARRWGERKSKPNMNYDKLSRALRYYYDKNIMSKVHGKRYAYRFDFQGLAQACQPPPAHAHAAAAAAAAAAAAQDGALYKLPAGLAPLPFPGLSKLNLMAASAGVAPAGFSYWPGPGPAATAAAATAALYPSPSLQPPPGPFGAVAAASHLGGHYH
Method in brief: (§1)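 Yeast served to express human transcription factors as GST fusions, which were then captured on glutathione beads and labelled with DNA barcodes. Pooled with a tag-only sample, they were incubated with 200 nmole of a 16-mer random double-stranded DNA library for 30 min at room temperature in Tris/NaCl/DTT/glycerol buffer, washed, crosslinked with 0.1% formaldehyde, ligated by proximity, amplified by PCR and sequenced. Dividing each hexamer's read frequency for a factor by its frequency for the tag-only sample gives the binding signal.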

ETV5 = ETV5 (Homo sapiens, UniProt P41161 1-510); conditions: protein: recombinant; tags: N-terminal GST; dsDNA, one strand shown
Method in brief: as §1

HSF1 = HSF1 (Homo sapiens, UniProt Q00613 1-529); conditions: protein: recombinant; tags: N-terminal GST; chain copies: 3; dsDNA, one strand shown
Method in brief: as §1

SPIC = target: T2, SPIC (Homo sapiens, UniProt Q8N5J4 1-248); conditions: protein: recombinant; tags: N-terminal GST; dsDNA, one strand shown
T2 sequence: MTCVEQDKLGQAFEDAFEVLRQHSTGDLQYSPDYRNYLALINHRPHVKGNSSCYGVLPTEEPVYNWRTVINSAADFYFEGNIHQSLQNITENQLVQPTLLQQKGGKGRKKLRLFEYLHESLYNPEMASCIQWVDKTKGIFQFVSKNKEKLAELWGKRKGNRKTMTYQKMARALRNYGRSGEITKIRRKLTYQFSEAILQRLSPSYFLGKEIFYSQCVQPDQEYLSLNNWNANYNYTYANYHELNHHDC
Method in brief: as §1

ELF4 = ELF4 (Homo sapiens, UniProt Q99607 1-663); conditions: protein: recombinant; tags: N-terminal GST; dsDNA, one strand shown
Method in brief: as §1

ELK4 = target: T3, ELK4 (Homo sapiens, UniProt P28324-2 1-405); conditions: protein: recombinant; tags: N-terminal GST; dsDNA, one strand shown
T3 sequence: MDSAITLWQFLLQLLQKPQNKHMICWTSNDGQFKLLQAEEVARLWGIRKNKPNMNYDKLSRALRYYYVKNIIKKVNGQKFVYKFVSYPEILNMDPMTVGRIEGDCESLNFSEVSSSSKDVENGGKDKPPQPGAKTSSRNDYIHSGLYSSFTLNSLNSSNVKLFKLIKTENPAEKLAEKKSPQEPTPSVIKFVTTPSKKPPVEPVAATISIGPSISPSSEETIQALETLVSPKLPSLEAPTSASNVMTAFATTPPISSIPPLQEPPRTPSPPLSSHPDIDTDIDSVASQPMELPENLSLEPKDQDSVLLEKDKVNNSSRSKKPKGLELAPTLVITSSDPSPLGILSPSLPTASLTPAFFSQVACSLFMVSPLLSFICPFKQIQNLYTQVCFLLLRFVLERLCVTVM
Method in brief: as §1

ETV2 = target: T4, ETV2 (Homo sapiens, UniProt O00321 1-342); conditions: protein: recombinant; tags: N-terminal GST; dsDNA, one strand shown
T4 sequence: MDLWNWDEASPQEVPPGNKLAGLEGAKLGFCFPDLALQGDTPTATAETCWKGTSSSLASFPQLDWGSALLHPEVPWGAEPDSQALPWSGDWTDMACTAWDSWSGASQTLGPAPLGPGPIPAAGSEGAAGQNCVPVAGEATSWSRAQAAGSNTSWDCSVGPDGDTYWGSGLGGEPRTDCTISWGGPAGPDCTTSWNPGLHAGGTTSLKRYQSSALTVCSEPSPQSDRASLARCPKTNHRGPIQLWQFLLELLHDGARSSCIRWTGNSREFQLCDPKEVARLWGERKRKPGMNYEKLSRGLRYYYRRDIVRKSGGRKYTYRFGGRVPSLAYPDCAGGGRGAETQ
Method in brief: as §1

ELF3 = target: T5, ELF3 (Homo sapiens, UniProt P78545 1-371); conditions: protein: recombinant; tags: N-terminal GST; dsDNA, one strand shown
T5 sequence: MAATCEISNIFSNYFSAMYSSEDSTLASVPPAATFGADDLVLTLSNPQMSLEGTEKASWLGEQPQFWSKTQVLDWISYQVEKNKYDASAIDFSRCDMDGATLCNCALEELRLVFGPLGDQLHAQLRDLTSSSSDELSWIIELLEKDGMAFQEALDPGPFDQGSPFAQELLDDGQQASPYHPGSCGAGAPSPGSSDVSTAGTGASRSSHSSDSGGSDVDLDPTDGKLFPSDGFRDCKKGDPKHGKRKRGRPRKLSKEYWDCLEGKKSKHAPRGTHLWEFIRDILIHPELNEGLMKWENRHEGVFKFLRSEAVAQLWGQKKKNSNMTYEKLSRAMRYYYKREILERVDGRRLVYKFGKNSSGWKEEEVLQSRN
Method in brief: as §1

CRX = CRX (Homo sapiens, UniProt O43186 1-299); conditions: protein: recombinant; tags: N-terminal GST; dsDNA, one strand shown
Method in brief: as §1

ETV1 = ETV1 (Homo sapiens, UniProt P50549 1-477); conditions: protein: recombinant; tags: N-terminal GST; dsDNA, one strand shown
Method in brief: as §1

ERF = target: T6, ERF (Homo sapiens, UniProt P50548 1-548); conditions: protein: recombinant; tags: N-terminal GST; dsDNA, one strand shown
T6 sequence: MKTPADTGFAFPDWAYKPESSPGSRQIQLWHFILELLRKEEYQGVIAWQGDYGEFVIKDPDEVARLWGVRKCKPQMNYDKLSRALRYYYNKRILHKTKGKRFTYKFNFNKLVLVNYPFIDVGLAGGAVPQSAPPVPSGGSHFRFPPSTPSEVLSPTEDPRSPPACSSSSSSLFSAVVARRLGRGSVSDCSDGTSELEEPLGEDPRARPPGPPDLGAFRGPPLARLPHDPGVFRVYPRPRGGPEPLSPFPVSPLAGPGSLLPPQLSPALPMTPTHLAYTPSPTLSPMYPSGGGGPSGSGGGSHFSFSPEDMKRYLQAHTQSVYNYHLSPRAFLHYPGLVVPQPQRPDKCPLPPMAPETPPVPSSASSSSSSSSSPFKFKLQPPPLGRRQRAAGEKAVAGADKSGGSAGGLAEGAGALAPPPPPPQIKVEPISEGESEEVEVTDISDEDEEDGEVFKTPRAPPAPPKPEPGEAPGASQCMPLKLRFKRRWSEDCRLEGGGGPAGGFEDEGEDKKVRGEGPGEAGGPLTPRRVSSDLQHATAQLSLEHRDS
Method in brief: as §1

ETV3L = target: T7, ETV3L (Homo sapiens, UniProt Q6ZN32 1-361); conditions: protein: recombinant; tags: N-terminal GST; dsDNA, one strand shown
T7 sequence: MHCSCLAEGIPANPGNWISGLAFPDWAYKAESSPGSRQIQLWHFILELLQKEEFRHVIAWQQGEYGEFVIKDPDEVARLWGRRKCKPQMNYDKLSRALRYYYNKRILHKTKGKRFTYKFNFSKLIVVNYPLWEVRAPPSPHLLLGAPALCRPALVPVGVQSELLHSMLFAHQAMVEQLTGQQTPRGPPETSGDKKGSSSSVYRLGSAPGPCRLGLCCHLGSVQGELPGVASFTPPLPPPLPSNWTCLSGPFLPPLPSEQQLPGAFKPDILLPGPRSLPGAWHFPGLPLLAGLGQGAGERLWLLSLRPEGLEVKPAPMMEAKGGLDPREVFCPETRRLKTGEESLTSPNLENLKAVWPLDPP
Method in brief: as §1

ETS2 = target: T8, ETS2 (Homo sapiens, UniProt P15036 1-469); conditions: protein: recombinant; tags: N-terminal GST; dsDNA, one strand shown
T8 sequence: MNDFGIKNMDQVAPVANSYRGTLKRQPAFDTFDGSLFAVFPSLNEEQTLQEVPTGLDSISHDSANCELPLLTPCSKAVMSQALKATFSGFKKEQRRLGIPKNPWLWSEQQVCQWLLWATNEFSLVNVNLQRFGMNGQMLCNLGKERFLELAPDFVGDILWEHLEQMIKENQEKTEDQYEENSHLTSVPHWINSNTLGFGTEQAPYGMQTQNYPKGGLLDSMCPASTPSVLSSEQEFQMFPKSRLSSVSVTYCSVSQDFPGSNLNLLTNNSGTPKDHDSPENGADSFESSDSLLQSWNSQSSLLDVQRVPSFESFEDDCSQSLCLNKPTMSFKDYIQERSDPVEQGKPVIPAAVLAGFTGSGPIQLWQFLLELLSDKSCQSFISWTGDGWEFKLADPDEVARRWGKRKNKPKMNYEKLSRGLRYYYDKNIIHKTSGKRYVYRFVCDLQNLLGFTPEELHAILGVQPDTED
Method in brief: as §1

SPDEF = target: T9, SPDEF (Homo sapiens, UniProt O95238 1-335); conditions: protein: recombinant; tags: N-terminal GST; dsDNA, one strand shown
T9 sequence: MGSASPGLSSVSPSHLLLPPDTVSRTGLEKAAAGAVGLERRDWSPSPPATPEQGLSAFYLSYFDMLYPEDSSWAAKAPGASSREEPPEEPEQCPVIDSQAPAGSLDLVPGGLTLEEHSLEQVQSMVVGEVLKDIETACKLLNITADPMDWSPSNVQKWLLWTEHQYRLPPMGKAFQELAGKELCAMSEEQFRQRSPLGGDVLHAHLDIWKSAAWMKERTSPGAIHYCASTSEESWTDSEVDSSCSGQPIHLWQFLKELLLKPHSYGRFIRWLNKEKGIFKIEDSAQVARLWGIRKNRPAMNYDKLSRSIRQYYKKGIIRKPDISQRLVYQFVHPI
Method in brief: as §1

ETV7 = target: T10, ETV7 (Homo sapiens, UniProt Q9Y603 1-341); conditions: protein: recombinant; tags: N-terminal GST; dsDNA, one strand shown
T10 sequence: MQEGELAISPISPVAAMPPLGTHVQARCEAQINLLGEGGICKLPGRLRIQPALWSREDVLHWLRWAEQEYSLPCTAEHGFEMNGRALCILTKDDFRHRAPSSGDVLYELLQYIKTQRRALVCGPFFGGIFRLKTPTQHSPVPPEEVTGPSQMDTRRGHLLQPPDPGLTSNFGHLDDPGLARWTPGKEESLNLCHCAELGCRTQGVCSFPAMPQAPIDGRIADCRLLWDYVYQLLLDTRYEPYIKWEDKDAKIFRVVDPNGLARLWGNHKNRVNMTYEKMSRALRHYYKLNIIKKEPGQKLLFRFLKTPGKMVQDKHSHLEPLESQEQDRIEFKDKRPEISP
Method in brief: as §1

ELF5 = target: T11, ELF5 (Homo sapiens, UniProt Q9UKW6-2 1-255); conditions: protein: recombinant; tags: N-terminal GST; dsDNA, one strand shown
T11 sequence: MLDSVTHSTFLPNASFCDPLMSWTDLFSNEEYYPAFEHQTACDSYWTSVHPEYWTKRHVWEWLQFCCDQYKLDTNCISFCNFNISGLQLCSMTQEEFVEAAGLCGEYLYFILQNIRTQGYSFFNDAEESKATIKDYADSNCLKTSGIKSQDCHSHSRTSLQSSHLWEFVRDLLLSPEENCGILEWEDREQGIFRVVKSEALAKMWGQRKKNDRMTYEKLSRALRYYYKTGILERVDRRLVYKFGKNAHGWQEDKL
Method in brief: as §1

ETV3 = target: T12, ETV3 (Homo sapiens, UniProt P41162-2 1-143); conditions: protein: recombinant; tags: N-terminal GST; dsDNA, one strand shown
T12 sequence: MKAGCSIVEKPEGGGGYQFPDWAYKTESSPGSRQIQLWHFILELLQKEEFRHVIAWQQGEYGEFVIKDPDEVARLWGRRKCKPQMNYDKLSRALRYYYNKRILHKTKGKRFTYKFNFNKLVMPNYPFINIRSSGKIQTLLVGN
Method in brief: as §1

ETV6 = ETV6 (Homo sapiens, UniProt P41212 1-452); conditions: protein: recombinant; tags: N-terminal GST; dsDNA, one strand shown
Method in brief: as §1

Chain of CRX (O43186 whole entry): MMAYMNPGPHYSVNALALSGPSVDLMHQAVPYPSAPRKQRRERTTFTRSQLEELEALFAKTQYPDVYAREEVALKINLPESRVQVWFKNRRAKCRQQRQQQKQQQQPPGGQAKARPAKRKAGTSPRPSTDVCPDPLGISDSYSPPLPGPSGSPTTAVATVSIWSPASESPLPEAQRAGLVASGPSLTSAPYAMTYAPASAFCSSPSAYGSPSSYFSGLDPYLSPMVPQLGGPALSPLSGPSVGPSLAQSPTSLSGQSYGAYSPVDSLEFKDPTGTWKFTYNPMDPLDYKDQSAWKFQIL
Chain of ETV6 (P41212 whole entry): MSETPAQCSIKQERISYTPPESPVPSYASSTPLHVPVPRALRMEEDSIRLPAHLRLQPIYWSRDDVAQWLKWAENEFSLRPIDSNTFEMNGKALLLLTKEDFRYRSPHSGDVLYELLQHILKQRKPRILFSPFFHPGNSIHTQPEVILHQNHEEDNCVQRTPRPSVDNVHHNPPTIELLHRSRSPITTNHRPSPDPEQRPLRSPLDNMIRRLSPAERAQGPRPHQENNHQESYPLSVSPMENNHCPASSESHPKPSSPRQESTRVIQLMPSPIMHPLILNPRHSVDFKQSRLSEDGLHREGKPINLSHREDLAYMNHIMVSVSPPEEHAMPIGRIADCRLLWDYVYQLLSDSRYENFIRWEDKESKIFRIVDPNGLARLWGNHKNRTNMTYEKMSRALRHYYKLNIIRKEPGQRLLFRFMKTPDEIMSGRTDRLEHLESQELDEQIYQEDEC
Chain of HSF1 (Q00613 whole entry): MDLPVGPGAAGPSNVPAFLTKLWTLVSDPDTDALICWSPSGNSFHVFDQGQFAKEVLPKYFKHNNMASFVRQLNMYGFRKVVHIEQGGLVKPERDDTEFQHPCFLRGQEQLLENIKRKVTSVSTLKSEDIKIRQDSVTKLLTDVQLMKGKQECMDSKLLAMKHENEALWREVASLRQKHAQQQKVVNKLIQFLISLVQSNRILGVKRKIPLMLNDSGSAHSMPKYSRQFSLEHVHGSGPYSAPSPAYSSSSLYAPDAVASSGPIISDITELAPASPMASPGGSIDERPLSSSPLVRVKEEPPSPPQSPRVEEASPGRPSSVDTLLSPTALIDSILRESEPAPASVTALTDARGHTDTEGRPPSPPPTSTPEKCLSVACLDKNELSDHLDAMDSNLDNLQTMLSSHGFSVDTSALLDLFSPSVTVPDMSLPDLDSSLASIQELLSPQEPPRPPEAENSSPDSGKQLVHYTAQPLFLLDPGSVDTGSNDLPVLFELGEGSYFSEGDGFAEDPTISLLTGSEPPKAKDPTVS
Chain of ELF4 (Q99607 whole entry): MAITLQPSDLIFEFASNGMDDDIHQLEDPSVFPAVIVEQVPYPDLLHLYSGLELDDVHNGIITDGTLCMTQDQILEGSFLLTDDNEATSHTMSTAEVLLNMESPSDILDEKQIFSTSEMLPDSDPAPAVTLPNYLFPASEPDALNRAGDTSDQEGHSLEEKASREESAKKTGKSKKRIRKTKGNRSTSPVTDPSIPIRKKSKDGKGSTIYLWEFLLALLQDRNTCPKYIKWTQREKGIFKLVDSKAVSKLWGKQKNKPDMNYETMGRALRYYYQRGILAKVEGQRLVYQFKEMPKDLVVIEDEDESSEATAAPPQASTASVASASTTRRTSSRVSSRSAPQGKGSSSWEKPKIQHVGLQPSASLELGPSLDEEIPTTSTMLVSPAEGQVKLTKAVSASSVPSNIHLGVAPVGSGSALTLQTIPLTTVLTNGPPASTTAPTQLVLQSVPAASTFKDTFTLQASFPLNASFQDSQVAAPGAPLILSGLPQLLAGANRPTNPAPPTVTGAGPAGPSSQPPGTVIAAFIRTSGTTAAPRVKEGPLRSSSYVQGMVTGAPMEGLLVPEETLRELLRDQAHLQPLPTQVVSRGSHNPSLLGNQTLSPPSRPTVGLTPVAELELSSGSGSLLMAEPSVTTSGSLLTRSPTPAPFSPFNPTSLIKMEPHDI
Chain of ETV5 (P41161 whole entry): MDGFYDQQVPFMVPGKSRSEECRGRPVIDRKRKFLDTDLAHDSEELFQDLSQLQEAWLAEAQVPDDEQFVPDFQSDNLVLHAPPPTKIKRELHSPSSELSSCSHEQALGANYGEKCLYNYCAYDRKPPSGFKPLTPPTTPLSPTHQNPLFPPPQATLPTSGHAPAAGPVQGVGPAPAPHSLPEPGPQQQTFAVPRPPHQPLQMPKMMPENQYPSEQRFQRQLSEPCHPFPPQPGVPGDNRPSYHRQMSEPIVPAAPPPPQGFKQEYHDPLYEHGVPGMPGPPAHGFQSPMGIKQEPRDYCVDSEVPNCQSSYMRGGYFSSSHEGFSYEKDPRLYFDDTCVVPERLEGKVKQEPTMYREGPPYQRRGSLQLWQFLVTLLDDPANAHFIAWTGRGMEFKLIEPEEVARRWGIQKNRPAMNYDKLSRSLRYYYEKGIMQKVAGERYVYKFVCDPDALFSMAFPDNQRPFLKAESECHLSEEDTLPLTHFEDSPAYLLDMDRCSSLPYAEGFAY
Chain of ETV1 (P50549 whole entry): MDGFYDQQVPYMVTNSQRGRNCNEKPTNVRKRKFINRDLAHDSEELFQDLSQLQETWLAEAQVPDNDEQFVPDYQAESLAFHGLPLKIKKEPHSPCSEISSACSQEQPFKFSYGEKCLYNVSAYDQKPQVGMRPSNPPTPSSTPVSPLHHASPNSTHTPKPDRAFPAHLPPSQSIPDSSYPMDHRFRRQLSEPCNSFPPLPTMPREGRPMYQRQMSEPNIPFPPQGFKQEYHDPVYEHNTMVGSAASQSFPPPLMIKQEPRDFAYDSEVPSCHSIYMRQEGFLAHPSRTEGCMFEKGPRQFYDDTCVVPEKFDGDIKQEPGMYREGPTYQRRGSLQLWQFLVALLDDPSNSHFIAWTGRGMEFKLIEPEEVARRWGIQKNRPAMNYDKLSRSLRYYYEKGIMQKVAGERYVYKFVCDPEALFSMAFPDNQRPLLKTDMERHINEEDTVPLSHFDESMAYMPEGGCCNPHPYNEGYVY

Sequence	binding signal (FEV)	binding signal (ETV5)	binding signal (HSF1)	binding signal (SPIC)	binding signal (ELF4)	binding signal (ELK4)	binding signal (ETV2)	binding signal (ELF3)	binding signal (CRX)	binding signal (ETV1)	binding signal (ERF)	binding signal (ETV3L)	binding signal (ETS2)	binding signal (SPDEF)	binding signal (ETV7)	binding signal (ELF5)	binding signal (ETV3)	binding signal (ETV6)
TTAAAT	1.16 fold enrichment (6-mer frequency, TF over GST control)	1.2 fold enrichment (6-mer frequency, TF over GST control)	1.85 fold enrichment (6-mer frequency, TF over GST control)	1.21 fold enrichment (6-mer frequency, TF over GST control)	1.14 fold enrichment (6-mer frequency, TF over GST control)	1.22 fold enrichment (6-mer frequency, TF over GST control)	1.25 fold enrichment (6-mer frequency, TF over GST control)	1.22 fold enrichment (6-mer frequency, TF over GST control)	2.92 fold enrichment (6-mer frequency, TF over GST control)	1.16 fold enrichment (6-mer frequency, TF over GST control)	1.1 fold enrichment (6-mer frequency, TF over GST control)	1.22 fold enrichment (6-mer frequency, TF over GST control)	1.19 fold enrichment (6-mer frequency, TF over GST control)	1.16 fold enrichment (6-mer frequency, TF over GST control)	1.21 fold enrichment (6-mer frequency, TF over GST control)	1.08 fold enrichment (6-mer frequency, TF over GST control)	1.15 fold enrichment (6-mer frequency, TF over GST control)	1.23 fold enrichment (6-mer frequency, TF over GST control)
TCCAAA	1.18 fold enrichment (6-mer frequency, TF over GST control)	1.12 fold enrichment (6-mer frequency, TF over GST control)	1.3 fold enrichment (6-mer frequency, TF over GST control)	1.11 fold enrichment (6-mer frequency, TF over GST control)	1.25 fold enrichment (6-mer frequency, TF over GST control)	1.17 fold enrichment (6-mer frequency, TF over GST control)	1.01 fold enrichment (6-mer frequency, TF over GST control)	1.16 fold enrichment (6-mer frequency, TF over GST control)	1.26 fold enrichment (6-mer frequency, TF over GST control)	1.1 fold enrichment (6-mer frequency, TF over GST control)	1.14 fold enrichment (6-mer frequency, TF over GST control)	1.18 fold enrichment (6-mer frequency, TF over GST control)	1.16 fold enrichment (6-mer frequency, TF over GST control)	1.15 fold enrichment (6-mer frequency, TF over GST control)	1.14 fold enrichment (6-mer frequency, TF over GST control)	1.15 fold enrichment (6-mer frequency, TF over GST control)	1.2 fold enrichment (6-mer frequency, TF over GST control)	1.14 fold enrichment (6-mer frequency, TF over GST control)
